Compounds with a hit are over-represented: about 5.2% of the library has one in this group of screens.
Tau fluor cs – Counterscreen qHTS for Inhibitors of Tau Fibril Formation, Fluorescence Polarization. AID 1463, 2008. Potency, µM (titrated, usually from 57.7 µM), for the others: top-dose activity change, negative = decrease. tau K18 P301L Alexa594 fluorescence, heparin fibrillization. actives 0.93% (n = 280,000); also: potency is read from the fitted curve at half-maximal effect; nearly all actives have a fitted effect of over 55% in size
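Human K18 P301L tau (15 uM unlabeled plus 0.24 uM Alexa 594-labeled, final) in 100 mM sodium acetate pH 7 was mixed with compound and 20 uM heparin and incubated 6 hr at 37 C.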
Sfp PPTase inh – qHTS Assay for Inhibitors of Bacillus subtilis Sfp phosphopantetheinyl transferase (PPTase); 4'-phosphopantetheinyl transferase ffp (Bacillus subtilis), Q9F4F7; Biochemical Sfp PPTase activity, qHTS; Potency, µM, without a hit: largest response in the series, negative = inhibition, usual class: inhibitors; actives 3.5% (n = 310,000); AID 1490, 2009;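 also: the enzyme is Sfp with the accession as filed and its product quenches rhodamine fluorescence; potency is read from the fitted curve at half-maximal effect; 0% = enzyme reaction without inhibitor and -100% = no enzyme wells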
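After 15 min at room temperature with compound, 15 nM Sfp received 5 uM rhodamine-CoA plus 12.5 uM BHQ-2-ybbR (50 mM Hepes pH 7.6, 10 mM MgCl2). Rate came from the fluorescence difference over 30 min, ex 525/em 598 nm.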
Tau ThT inhib – qHTS for Inhibitors of Tau Fibril Formation, Thioflavin T Binding; AID 1460, 2008; actives 2.1% (n = 270,000); recombinant tau K18 P301L (four-repeat tau fragment), heparin-induced fibrillization, ThT fluorescence; Potency, µM (doses to about 57.4 µM), inactives show at the top dose activity, negative = inhibition, hits mostly inhibitors; Microtubule-associated protein tau (Homo sapiens), P10636; also: potency is read from the fitted curve at half-maximal effect; nearly all actives have a fitted effect of over 55% in size
Target sequence (P10636 561-689 P618L limits assumed): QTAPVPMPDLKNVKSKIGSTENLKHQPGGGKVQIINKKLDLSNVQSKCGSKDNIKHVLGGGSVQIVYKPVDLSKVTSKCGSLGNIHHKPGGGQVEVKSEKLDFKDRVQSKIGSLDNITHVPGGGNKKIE
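Aggregation was driven by heparin (20 uM final) acting on recombinant tau […] bearing P301L in 100 mM sodium acetate pH 7; fibrils were detected with Thioflavin T.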
Tau FP inhib – qHTS for Inhibitors of Tau Fibril Formation, Fluorescence Polarization; Microtubule-associated protein tau (Homo sapiens), P10636; K18 P301L tau heparin fibrillization, Alexa594 FP, 6 h; Potency, µM (doses to about 57.7 µM), inactives show at the top dose activity, negative = inhibition, actives largely listed as inhibitors; actives 0.39% (n = 280,000); AID 1468, 2008; also: potency is read from the fitted curve at half-maximal effect; nearly all actives have a fitted effect of over 55% in size
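FP of Alexa 594-tau after heparin (20 uM) induction. Substrate: human K18 P301L, 15 uM unlabeled, 0.24 uM labeled. Buffer 100 mM sodium acetate pH 7. 6 hr, 37 C.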
FBPA coupling cs – qHTS Assay for Inhibitors of Fructose-1,6-bisphosphate Aldolase from Giardia Lamblia: Coupling assay counterscreen; actives 0.67% (n = 290,000); activity change, negative = inhibition, % at 58.2 µM, hits read low; coupling enzyme system counterscreen, AmpLite Red fluorescence; in the data active = activity change below about -30%
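Fluorescence at 525 nm excitation and 598 nm emission measured inhibition of the coupled detection system without aldolase. Compounds (at 57.5 uM final) were preincubated 10 min at room temperature with coupling enzyme reagent before a 20 min substrate/AmpLite Red step.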
* marks the source's active call; other numbers are inactive results; ? = inconclusive; . = no result given; ! = not confirmed by another sample; [ ] = remark or other dose. Unless noted, calls follow the shape of the dose curve; as a rule, active = well fitted curve in the direction sought with a large enough effect; inconclusive = small, poorly fitted or top-dose-only effect, or another doubt; inactive = no such curve, though single readings can be large; an effect the other way counts as inactive or inconclusive. Unless noted, % is scaled to controls: 0 for no effect and ±100 for the full control effect.

SMILES | Tau fluor cs | Sfp PPTase inh | Tau ThT inhib | Tau FP inhib | FBPA coupling cs
Cc1cc(N)n2ncc(-c3cccc(Br)c3)c2n1 | 16µM*[quencher] | 5% | ? | 2% | -1
C/C1=C2/[N-]C(C(CC(N)=O)[C@@]2(C)CCC(=O)NCC(C)OP(=O)([O-])O[C@H]2[C@@H](O)[C@@H](n3cnc4cc(C)c(C)cc43)O[C@@H]2CO)[C@]2(C)N=C(/C(C)=C3N=C(/C=C4N=C1C(CCC(N)=O)C\4(C)C)[C@@H](CCC(N)=O)[C@]\3(C)CC(N)=O)[C@@H](CCC(N)=O)[C@]2(C)CC(N)=O.CC(=O)O.[Co] (some centres undefined) | . | -21% | . | . | .
COc1ccc(NC(=O)Nc2nc3c(s2)CCCC3)cc1 | 18µM*[quencher] | -6% | ? | 5% | -1
O=C(NN1C(=O)/C(=C/C=C/c2ccco2)SC1=S)c1ccccc1O | ? | 56µM* | 7.1µM* | ? | 4
[O-]/C(=C(\C(=S)Nc1ccc(Cl)cc1)[n+]1ccccc1)c1ccc(OC(F)F)cc1 | -12% | 50µM* | ? | 4% | 0
COc1cccc(NC(=O)Cn2cc(S(=O)(=O)N3CCCC3)c(S(=O)(=O)N3CCCC3)c2)c1 | -23% | . | -3% | -9% | .
COc1ccc(Cn2c3nc4ccccc4nc3c3c(=O)n(Cc4ccco4)cnc32)cc1 | -18% | 4.5µM* | ? | -17% | -3
COc1cc(/C=C2\C(=O)ON=C2c2ccccc2)cc(Br)c1O | . | ? | . | . | -2
COc1ccccc1CN1CCCC2(CCN(S(=O)(=O)c3ccccc3)CC2)C1 | . | 13% | . | . | 1
Cc1cccn2c(=O)c3cc(C(=O)NC4CCCCC4)c(=N)n(Cc4ccccc4)c3nc12 | . | 28µM* | . | . | .
O=C(Cc1ccc(-c2ccccc2)cc1)NCCS(=O)(=O)N1CCN(c2ccccc2F)CC1 | 3% | . | 8% | -1% | .
CCCC1=Nc2cc(C(=O)NC3CCCCC3)ccc2Sc2ccc(C)cc21 | -4% | . | -7% | -6% | .
CCOc1ccc(NC(=O)Nc2cc(-c3ccccc3)sc2C(=O)OC)cc1 | ? | 19% | ? | 10% | -4
O=C(NCc1ccccc1)c1c[nH]c2ccc(S(=O)(=O)Nc3ccc4c(c3)OCCO4)cc2c1=O | 10µM*[quencher] | 7% | -10% | ? | -2
Oc1[nH]c2ccccc2c1N=Nc1ccc(F)cc1 | -28% | -1% | 2µM* | 2% | -1
O=[N+]([O-])c1ccc(N/N=C\c2cccn2-c2ccccc2)nc1 | 16µM*[quencher] | ? | 7.1µM* | 16% | 2
Cc1ccc(NC(CC(=O)c2ccccc2)c2ccc(F)cc2)cc1 (centres undefined) | ? | 10% | -33% | 6% | -6
Cc1ccc(C(=O)OCN2C(=O)c3ccccc3C2=O)c(O)c1 | . | 18% | . | . | 2
COC(=O)[C@H](Cc1ccccc1)NC(=O)[C@@H](C)CO | -8%[11.6 µM] | 3% | -6%[11.5 µM] | -1%[11.6 µM] | -3
CCN(CC)C(=O)c1sc2c(c1C)c(=O)n(Cc1ccccc1)c(=O)n2Cc1ccccc1C | -6% | . | -6% | -7% | .
C=Cc1ccc(Cn2c(=O)n(-c3cccc(Cl)c3)c(=O)c3c4c(sc32)CN(C(C)=O)CC4)cc1 | 6% | . | ? | ? | .
CCN1CCN(c2cc(C)c3cc(NC(=O)c4cc(OC)cc(OC)c4)ccc3n2)CC1 | 16µM*[quencher] | 7% | ? | 10% | 1
CCCCn1c(-c2ccsc2)nc2c1c(=O)[nH]c(=O)n2CCC | -5% | 35µM* | 1% | -4% | -31*
O=[N+]([O-])c1ccccc1/C=N/n1c(C(F)(F)F)n[nH]c1=S | -5% | 22µM* | ? | -2% | -8
CCOC(=O)c1c(NC(=O)C2=C(C)NC(=S)NC2c2ccc(C)cc2)sc(C)c1C (centres undefined) | -6% | 20µM* | -1% | -8% | 4
SMILES | Tau fluor cs | Sfp PPTase inh | Tau ThT inhib | Tau FP inhib | FBPA coupling cs
O=C(NCc1n[nH]c(=S)n1-c1ccc(F)cc1)c1ccc(S(=O)(=O)N2CCOCC2)cc1 | -13% | 45µM* | -9% | ? | 8
CCOC(=O)N1CCc2c(sc3c2c(=O)n(Cc2ccccc2)c(=O)n3CC(=O)Nc2ccc(F)cc2)C1 | ? | . | 8% | 10µM* | .
CCCCCCCCc1nc(=S)[nH][nH]1 | -6% | 20µM* | -8% | -3% | 9
COc1ccc(OC)c(CCNC(=O)c2cc3c(s2)-c2c(C)cccc2OC3)c1 | -23% | . | ? | -4% | .
Cc1cc(C)cc(NC(=S)NCc2ccc3[nH]c4c(c3c2)CCCC4)c1 | 10µM*[quencher] | 3% | ? | ? | -4
Cc1cccc(Nc2nc(N)c([N+](=O)[O-])c(NCc3ccccc3)n2)c1 | ? | -14% | ? | ? | -2
N#CC1=C(N)C(C#N)(C#N)C(c2ccc[nH]2)C2CCCC=C12 (centres undefined) | ? | 56µM* | 14µM* | ? | -17
O=c1c(-c2cccs2)nc2cnc(N3CCNCC3)nc2n1CCc1ccccc1 | . | ? | . | . | -4
C=CC1=C2C=C(C3CC3)N(C3CC3)C=C2C(=O)C(C)(OC(=O)c2ccco2)C1=O (centres undefined) | -3%[11.6 µM] | -19% | 1%[11.5 µM] | -11%[11.6 µM] | -11
O=C(COC(=O)c1ccc2c(c1[N+](=O)[O-])C(=O)c1ccccc1C2=O)NC1CC1 | ? | 8% | 10µM* | -5% | -33*
CN(C)CCCN1c2ccccc2Sc2ccc(Cl)cc21 | ? | 79µM*! | ? | 9% | -3
CCOC(=O)c1c(C)[nH]c(CCC(=O)Nc2c(C)cccc2CC)c1C | -11% | . | -9% | -8% | .
Cc1ccc(/C=N/N=C2/NC(=O)C(CC(=O)Nc3ccc(Cl)cc3)S2)o1 (centres undefined) | -11% | 35µM* | -5% | -15% | 1
Cc1cc(C)nc(-n2nc(C)c3c2NC(=O)CC3c2ccccc2OC(C)C)n1 (centres undefined) | -10% | . | -9% | -5% | .
CC1=CC(C#N)(C#N)C(C#N)(C#N)C(c2ccccc2)N1 (centres undefined) | -27% | -11% | ? | -8% | -9
CC1=C(C(=O)OC2CCCC2)C(c2cccc(Cl)c2Cl)CC(=O)N1 (centres undefined) | -18% | . | -7% | -2% | .
CCCN(CCC)CCNC(=O)Cn1cnc2sc(C)c(S(=O)(=O)N3CCN(c4ccccc4OC)CC3)c2c1=O | -12% | . | -4% | -8% | .
Cn1c(=O)c2c(nc(SCc3cccnc3)n2Cc2ccccc2)n(C)c1=O | -9% | 79µM* | -8% | -3% | 1
COCCCN(C(=S)Nc1cc(Cl)cc(Cl)c1)C(C)c1ccncc1 (centres undefined) | -18% | 25µM* | -7% | -5% | -2
Cc1ccc2nc3c(cc2c1)CN(Cc1ccco1)C(=NCC1CCCO1)S3 (centres undefined) | -20% | ? | -14% | -2% | -3
O=C(O)C1Nc2c(cccc2C(F)(F)F)C2C=CCC12 (centres undefined) | . | 50µM* | . | . | 3
CCC(C(=O)N1CCN(c2ccccc2)CC1)n1nc(C)c2sc3ccccc3c2c1=O (centres undefined) | -13% | . | -5% | -1% | .
CCCCC(=O)N/N=C/c1ccc(Sc2cccc3cccnc23)o1 | ? | 35µM* | -17% | -10% | -35*
C=C/C1=C/Cc2ccccc2[C@H](C[N+](=O)[O-])C(C(C)=O)(C(=O)OC)C1 (some centres undefined) | 2% | 0% | -3% | -2% | 2
